Out of some 310,000 compounds screened, about 11,000 (3.5%) were called active. Not shown: some 4% with an inconclusive outcome. Calls come from the whole dose curve; as a rule, active = well fitted inhibition curve with a large enough effect; inconclusive = small, poorly fitted or top-dose-only effect, or another doubt; inactive = no such curve, though single readings can be large or run the other way. Only a selection was taken, and actives are over-represented in it overall. Non-standard residues stand in square brackets, D forms with d. Residues, ends and D or L forms follow the SMILES beside them. Groups on a side chain read outwards from the residue. *: point of attachment. X1 = CCC(C)C(N)C1=NC(C(=O)*)CS1; Orn = NCCC[CH](N)C(=O)O
Target: 4'-phosphopantetheinyl transferase ffp (Bacillus subtilis) (UniProt Q9F4F7)
Test: qHTS Assay for Inhibitors of Bacillus subtilis Sfp phosphopantetheinyl transferase (PPTase);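 note: the enzyme is Sfp with the accession as filed and its product quenches rhodamine fluorescence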;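 for Largest response in the series, negative = inhibition: 0% = enzyme reaction without inhibitor and -100% = no enzyme wells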
Conditions: Biochemical Sfp PPTase activity
Method in brief: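 Fluorescence-quenching assay with 15 nM Sfp, 5 uM rhodamine-CoA and 12.5 uM BHQ-2-labelled ybbR peptide in pH 7.6 Hepes/MgCl2 buffer. Enzyme was pre-incubated with compound for 15 min at room temperature. Rate was taken from the 30-min fluorescence change (525/598 nm).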
Potency is the fitted concentration of half-maximal effect.

Largest response in the series, negative = inhibition, inactive:
CCc1ccnc(NC(=O)Nc2ccc(OCc3ccccc3)cc2)c1 -0.979%
COc1cc(=O)[nH]c(=O)n1C(=O)Cc1ccccc1 9.86%
COc1ccccc1N1CCN(/N=C/c2ccc(O)cc2O)CC1 -7.55%
CC(C)(C)C(=O)NC1CC2CCCC(C1)N2C(=O)Nc1ccccc1F (configuration not stated) 15.8%
O=C(CSc1ccc(-c2ccc(F)cc2)nn1)Nc1ccc2c(c1)OCCO2 -25.1%
COCCNC(=O)c1ccc(Cn2c(SCC(=O)NCC3CCCO3)nc3ccc(Br)cc3c2=O)cc1 (configuration not stated) -12.8%
COc1ccc2[nH]cc(CCNc3ncnc4ccc(-c5ccc(C(=O)N(C)C)cc5)cc34)c2c1 -5.41%
O=C(CC1C(=O)NCCN1C(=O)c1ccc([N+](=O)[O-])cc1)Nc1cccc(Cl)c1 (configuration not stated) 5.33%
Cc1ccc(C(=O)N2CCC(n3nccc3NC(=O)Nc3cccc(F)c3)CC2)cn1 4.54%
COC(=O)c1ccc(N2CCOCC2)c(NC(=O)c2ccc(Br)o2)c1 6.59%
CCOc1cccc(-c2nnc(SCC(=O)NC3CC3)n2C)c1 3.79%
CC1CCN(C(=S)NC(=O)c2ccccc2Br)CC1 14.1%
Cc1ccc(C)c(NC(=O)CCC(=O)NNC(=O)c2cccs2)c1 3.73%
CC(C)c1nc(CNC(=O)CC2C(=O)NCCN2Cc2cccc(F)c2F)cs1 (configuration not stated) 7.23%
CC1(C)C2CCC1(CS(=O)(=O)NCCc1c[nH]c3ccccc13)C(=O)C2 (configuration not stated) 3.13%
CCCC(=O)N1CCC(CCC(=O)NC2CC2)CC1 11.2%
CC(=O)Nc1c2c(nn1-c1ccc(C)cc1C)CS(=O)C2 (configuration not stated) 9.45%
NS(=O)(=O)c1cccc(NC(=O)CN2CCCc3ccccc32)c1 17%
c1ccc2nc(C3=NCCN3)cnc2c1 2.82%
Clc1cccc(CN2COc3c(cc(Cl)c4cccnc34)C2)c1 -2.55%
CSc1ncccc1C(=O)Nc1ccc(C)cn1 10.7%
COc1ccc(C(C(=O)NCC2CCCO2)N(C(=O)Cn2nnc3ccccc32)c2ccc(NC(C)=O)cc2)cc1OC (configuration not stated) 15.5%
COc1cc(OC)c(C(=O)N2CCCC2)cc1OC 10.6%
Cc1onc(C(=O)NN)c1C(=O)N1CCN(C(c2ccccc2)c2ccccc2)CC1 1.91%
CCn1c(-c2ccoc2C)n[nH]c1=S 11.6%
COC(=O)C1=C(N)Oc2cc(C)[nH]c(=O)c2C1c1ccc(Cl)cc1 (configuration not stated) 1.3%
CC1CCN(CC(=O)Nc2nccs2)CC1 6.83%
COc1ccccc1N1CCN(C(=O)CCS(=O)(=O)c2ccc3c(c2)NC(=O)C(C)S3)CC1 (configuration not stated) 0.999%
CN1C(=O)CN2CCc3ccccc3C2c2cc(Cl)ccc21 (configuration not stated) 11%
CC(OC(=O)CN1C(=O)COc2ccccc21)C(=O)NCc1ccc(F)cc1 (configuration not stated) 16.7%
CCOC(=O)C1=C(C)N=C2c3ccccc3C(=O)C2C1c1ccc(Br)cc1 (configuration not stated) 10.1%
Cc1cccc(C2=N/C(=C/c3cccs3)C(=O)O2)c1 -1.85%
CCC(C)C(N)C1=NC(C(=O)NC(CC(C)C)C(=O)NC(CCC(=O)O)C(=O)NC(C(=O)NCCCCC2NC(=O)C(CC(N)=O)NC(=O)C(CC(=O)O)NC(=O)C(Cc3cnc[nH]3)NC(=O)C(Cc3ccccc3)NC(=O)C(C(C)CC)NC(=O)C(CCCN)NC2=O)C(C)CC)CS1 (stereo not drawn) (cyclo(DNK([Ile-Glu-Leu-X1])[Orn]IFH); configuration not given here) -53.6%
CCOC(=O)N1CCN(S(=O)(=O)N2CCCC(C(=O)NCCCN3CCC(C)CC3)C2)CC1 (configuration not stated) 6.69%
Cc1ccc(C2SCC(=O)N2c2ccccc2)cc1 (configuration not stated) -9.8%
CCSc1nc(-c2ccc(OC)cc2)cc(-c2ccc(OC)cc2)c1C#N 4.06%
C[C@@H]1O[C@@H](OC[C@H]2O[C@@H](Oc3cc(O)c4c(c3)O[C@H](c3ccc(O)c(O)c3)CC4=O)[C@H](O)[C@@H](O)[C@@H]2O)[C@H](O)[C@H](O)[C@H]1O 2.86%
c1ccc(NCc2cccc3ccccc23)nc1 -7.37%
Cc1noc(C)c1-c1ccc2ncnc(NCc3ccc4[nH]ccc4c3)c2c1 -0.183%
COc1ccc(S(=O)(=O)n2nc(C)c(S(=O)(=O)N3CCOCC3)c2C)cc1 8.67%
CC1CC(C)CN(C(=O)C2CC(=O)N(c3ccc(F)cc3)C2)C1 (configuration not stated) 0.935%
CC(CC(=O)Nc1ccc(F)cc1F)S(=O)(=O)c1ccc2c(c1)NC(=O)CO2 (configuration not stated) 0.768%
NC(=O)C1CCCN(CC(=O)N2CCN(c3ccccc3)CC2)C1 (configuration not stated) 19%
COc1ccc(NS(=O)(=O)c2ccc(NC(=S)NC(=O)CC(C)C)cc2)cc1 3.37%
CC(C)[C@H](NC(=O)N1CCn2c1nc1ccccc12)C(=O)NCc1ccc2c(c1)OCO2 20.1%
O=C(COC(=O)c1cccs1)NCc1cccs1 10.5%
COc1ccc(-c2n[nH]c3c2CN(C(=O)c2ccc(F)cc2)CC3)cc1 5.79%
CC1(c2ccc3ccccc3c2)NC(=O)NC1=O (configuration not stated) 12%
COc1ccc(CN2CCC(=O)c3ccccc3S2(=O)=O)cc1 -5.49%
Cc1noc(C)c1/C=N/Nc1ccc2ccccc2n1 25.3%
CCOC(=O)c1ccc(NC(=O)c2cccnc2)cc1 10.5%
Cc1cccc(C(=O)NC(=S)N(C)C2CCCCC2)c1 17.9%
O=C(NC1CCCC1)c1cc(-c2ccccc2)on1 11.2%
COc1ccc(C(=O)OCC(=O)Nc2cccc(C(C)=O)c2)cc1OC 11.4%
S=C(Nc1ccc(Br)cc1)NC1CCN(Cc2ccccc2)CC1 5.78%
Cc1ccc(S(=O)(=O)NNC(=O)/C=C/c2cccc(F)c2)cc1 9.18%
COc1ccc2c(c1)c1nc3n(c(=O)c1n2CC(=O)Nc1ccccc1)CCS3 1.1%
CC(=O)c1ccc(N2CCN(CC(O)c3ccccc3)CC2)cc1 (configuration not stated) 16.5%
O=C(NC1CCCCC1)c1cc(C2CC2)on1 2.59%
O=C(CC1Nc2ccccc2NC1=O)Nc1ccccc1NC(=O)CC1Nc2ccccc2NC1=O (configuration not stated) -13.5%
C[C@H](NC(=O)OC(C)(C)C)c1nnc(SCC(=O)Nc2ccc(Br)cc2)o1 20%
COc1cccc(NC(=O)C/C(C)=N/NC(=O)C2CCCCC2)c1 9.15%
O=C(COC(=O)C12CC3CC(CC(C3)C1)C2)NCc1ccco1 -10.5%
O=C(CN1CCN(c2ccccc2)CC1)Nc1ccc(F)cc1 7.85%
O=C1Nc2cc(C(=O)N3CCC(N4CCCCC4)CC3)ccc2S/C1=C\c1ccccc1 -28.2%
COc1ccccc1NC(=O)CSc1nnc(CNC(=O)c2ccccc2F)o1 15.2%
O=C(N=C1SC2CS(=O)(=O)CC2N1c1cc(Cl)ccc1Cl)C1CC1 (configuration not stated) 8.66%
O=C(NCc1ccc(F)cc1)C1CCN(C(=O)Nc2ccc(F)cc2)CC1 9.57%
COC(=O)c1ccc2c(=O)n(CCN3CCOCC3)c(SCC(=O)Nc3cccc(OC)c3)nc2c1 0.982%
CCOC(=O)C1CCCN(CCSc2ccc(C)cc2)C1 (configuration not stated) 12.5%
CCC1S/C(=N/N=C/c2ccco2)NC1=O (configuration not stated) 3.46%
Cc1ccc2c(c1)N(CC(=O)NCC1CCCO1)C(=O)CO2 (configuration not stated) 20.7%
COc1ccc(NC(=O)CCCN2C(=O)C(c3ccccc3)Oc3cccnc32)cc1 (configuration not stated) 1.64%
Cc1onc(-c2ccccc2)c1C(=O)N1CCN(S(=O)(=O)c2ccccc2C(F)(F)F)CC1 21.8%

Potency, active:
O=S(=O)(NC(=S)Nc1ccccc1)c1ccc(F)cc1 20 µM
O=C(COC(=O)CCC(=O)c1cccs1)NCc1ccco1 35.5 µM
CCCCN=C1C([N+](=O)[O-])=CC=C2C1=NC1(CCCCC1)N2O 28.2 µM
Cc1nc([N+](=O)[O-])nn1C12CC3CC(CC(Br)(C3)C1)C2 15.8 µM
Cc1ccc(C)c(NC(CC(=O)c2ccccc2)C(=O)OCC(=O)c2cccs2)c1 (configuration not stated) 39.8 µM
O=C(CN1CCN(c2ccc(O)cc2)CC1)NC1CCCc2ccccc21 (configuration not stated) 17.8 µM
CNC(=S)NNC(=O)c1oc2nc(-c3ccccc3)cc(-c3ccco3)c2c1N 12.6 µM
Cc1ccc(NC(=O)c2cc(-c3ccc(C)o3)nc3ccccc23)nc1 10 µM
NNc1nnc(NN)c2ccccc12 89.1 µM
CCCCn1c(SCC(=O)NCC2CCCO2)nc2ccc(N3CCOCC3)cc2c1=O (configuration not stated) 39.8 µM
Cc1cc(C)c2nc(-c3ccco3)cc(C(=O)O)c2c1 20 µM
COCCCNC(=O)[C@H]1N2C(=O)c3ccccc3C2SC1(C)C (some centres not stated) 56.2 µM
COc1cc(C2CC(=O)N3CN(Cc4ccccc4)CSC3=C2C#N)ccc1OCc1ccccc1 (configuration not stated) 3.55 µM
CS(=O)(=O)c1sc(C(=O)NC(=S)Nc2ccc(OC(F)(F)F)cc2)c2c1C=CCC2 44.7 µM
S=c1nccc(-c2cc(Cl)sc2Cl)[nH]1 79.4 µM
Cc1ccccc1NC(=O)CN1C(=O)N/C(=C\c2cccn2-c2cccc(C(=O)O)c2)C1=O 20 µM
S=c1[nH]c(-c2cccs2)cn1-c1ccccc1 15.8 µM
Oc1ccc(C2Nc3cccc4cccc(c34)N2)cc1 35.5 µM

From PubChem BioAssay AID1490 (National Center for Advancing Translational Sciences (NCATS), 2009)
